Measurements as given in the supplement of paper PMC10849652.
Of roughly 7,900 targets only a part is listed; those with a hit were picked by preference. About 0.6% of all pairs of compound and target were hits.

Compound: CNC(=O)C1=CC=CC=C1NC2=NC(=NC=C2Cl)NC3=C(C=C(C=C3)N4CCOCC4)OC
Assay: log2 fold change, soluble protein after heating vs DMSO (PISA); higher = thermal stabilisation; K562 cells, 10 uM, 30 min; active = over 0.2 and 3.5 SD of the protein, either way, in both replicates (recomputed)
Method in brief: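 Soluble protein was defined as the supernatant after 21,000xg for 90 min. It came from K562 cells at 2×10^6 cells/mL given 10 μM compound for 30 min, heated in aliquots for 3 min across 48°C-58°C, pooled, and extracted in PBS with 0.5% NP-40 at 4°C, and was quantified by TMTpro 16plex LC-MS/MS with equalised channel sums. Thermal stability against control samples, from duplicates, is reported as log2 fold change.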

Chain of UniProt P30711 (P30711 whole entry, looked up): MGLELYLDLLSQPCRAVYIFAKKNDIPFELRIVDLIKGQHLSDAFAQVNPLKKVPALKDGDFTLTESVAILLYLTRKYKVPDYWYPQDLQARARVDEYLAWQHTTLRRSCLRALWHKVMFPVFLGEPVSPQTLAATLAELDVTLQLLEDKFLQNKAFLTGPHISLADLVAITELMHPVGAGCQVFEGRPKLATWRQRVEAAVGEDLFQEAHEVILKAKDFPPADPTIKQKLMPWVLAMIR
Chain of UniProt Q5SSJ5 (Q5SSJ5 whole entry, looked up): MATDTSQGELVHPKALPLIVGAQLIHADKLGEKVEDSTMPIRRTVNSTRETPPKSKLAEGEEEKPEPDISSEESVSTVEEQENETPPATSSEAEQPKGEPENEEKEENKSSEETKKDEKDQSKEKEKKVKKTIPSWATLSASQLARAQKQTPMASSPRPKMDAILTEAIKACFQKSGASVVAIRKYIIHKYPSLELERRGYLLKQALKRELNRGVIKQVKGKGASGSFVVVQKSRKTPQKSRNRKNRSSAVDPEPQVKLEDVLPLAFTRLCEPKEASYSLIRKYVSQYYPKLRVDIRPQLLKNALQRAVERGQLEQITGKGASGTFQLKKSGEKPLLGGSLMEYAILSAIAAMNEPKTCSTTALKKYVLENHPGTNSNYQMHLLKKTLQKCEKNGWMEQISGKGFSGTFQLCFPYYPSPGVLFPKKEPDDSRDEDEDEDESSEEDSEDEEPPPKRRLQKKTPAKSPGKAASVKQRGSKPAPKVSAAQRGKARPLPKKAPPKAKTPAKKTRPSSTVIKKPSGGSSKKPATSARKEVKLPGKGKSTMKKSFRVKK
Chain of UniProt P21695 (P21695 whole entry, looked up): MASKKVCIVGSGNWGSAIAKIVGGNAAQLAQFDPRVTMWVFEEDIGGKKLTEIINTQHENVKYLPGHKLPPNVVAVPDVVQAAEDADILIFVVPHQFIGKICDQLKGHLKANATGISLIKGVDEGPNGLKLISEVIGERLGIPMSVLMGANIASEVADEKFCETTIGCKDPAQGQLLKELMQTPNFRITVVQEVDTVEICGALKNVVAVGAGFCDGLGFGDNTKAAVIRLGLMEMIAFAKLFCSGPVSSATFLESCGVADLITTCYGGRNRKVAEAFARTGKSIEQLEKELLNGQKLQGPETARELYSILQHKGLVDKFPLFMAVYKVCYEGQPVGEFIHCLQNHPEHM
Chain of UniProt Q8WUI4 (Q8WUI4 whole entry, looked up): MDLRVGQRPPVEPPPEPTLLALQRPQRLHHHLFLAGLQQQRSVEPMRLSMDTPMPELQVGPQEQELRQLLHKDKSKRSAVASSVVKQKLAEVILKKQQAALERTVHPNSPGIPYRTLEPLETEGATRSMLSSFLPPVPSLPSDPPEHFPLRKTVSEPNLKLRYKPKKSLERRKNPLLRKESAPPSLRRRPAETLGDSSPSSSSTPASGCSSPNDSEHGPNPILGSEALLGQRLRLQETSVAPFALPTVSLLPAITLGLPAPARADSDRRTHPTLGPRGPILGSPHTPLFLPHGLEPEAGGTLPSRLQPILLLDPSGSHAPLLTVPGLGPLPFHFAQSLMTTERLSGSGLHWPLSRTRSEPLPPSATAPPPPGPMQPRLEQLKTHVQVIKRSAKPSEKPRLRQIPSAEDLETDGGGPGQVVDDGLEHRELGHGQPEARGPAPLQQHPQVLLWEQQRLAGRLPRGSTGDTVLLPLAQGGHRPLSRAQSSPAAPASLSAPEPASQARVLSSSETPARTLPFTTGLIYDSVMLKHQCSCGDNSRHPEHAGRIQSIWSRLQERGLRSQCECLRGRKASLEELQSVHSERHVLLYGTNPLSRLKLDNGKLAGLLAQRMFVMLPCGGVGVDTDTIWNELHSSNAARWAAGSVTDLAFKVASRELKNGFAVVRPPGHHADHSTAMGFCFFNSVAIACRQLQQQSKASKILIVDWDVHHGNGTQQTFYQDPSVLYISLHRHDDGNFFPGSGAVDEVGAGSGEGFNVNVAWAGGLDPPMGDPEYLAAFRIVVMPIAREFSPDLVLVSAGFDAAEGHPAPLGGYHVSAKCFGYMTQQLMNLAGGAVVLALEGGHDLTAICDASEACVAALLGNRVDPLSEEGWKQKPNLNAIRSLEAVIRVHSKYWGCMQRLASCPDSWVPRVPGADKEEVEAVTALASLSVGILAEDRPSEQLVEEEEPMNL
Chain of UniProt Q9Y613 (Q9Y613 whole entry, looked up): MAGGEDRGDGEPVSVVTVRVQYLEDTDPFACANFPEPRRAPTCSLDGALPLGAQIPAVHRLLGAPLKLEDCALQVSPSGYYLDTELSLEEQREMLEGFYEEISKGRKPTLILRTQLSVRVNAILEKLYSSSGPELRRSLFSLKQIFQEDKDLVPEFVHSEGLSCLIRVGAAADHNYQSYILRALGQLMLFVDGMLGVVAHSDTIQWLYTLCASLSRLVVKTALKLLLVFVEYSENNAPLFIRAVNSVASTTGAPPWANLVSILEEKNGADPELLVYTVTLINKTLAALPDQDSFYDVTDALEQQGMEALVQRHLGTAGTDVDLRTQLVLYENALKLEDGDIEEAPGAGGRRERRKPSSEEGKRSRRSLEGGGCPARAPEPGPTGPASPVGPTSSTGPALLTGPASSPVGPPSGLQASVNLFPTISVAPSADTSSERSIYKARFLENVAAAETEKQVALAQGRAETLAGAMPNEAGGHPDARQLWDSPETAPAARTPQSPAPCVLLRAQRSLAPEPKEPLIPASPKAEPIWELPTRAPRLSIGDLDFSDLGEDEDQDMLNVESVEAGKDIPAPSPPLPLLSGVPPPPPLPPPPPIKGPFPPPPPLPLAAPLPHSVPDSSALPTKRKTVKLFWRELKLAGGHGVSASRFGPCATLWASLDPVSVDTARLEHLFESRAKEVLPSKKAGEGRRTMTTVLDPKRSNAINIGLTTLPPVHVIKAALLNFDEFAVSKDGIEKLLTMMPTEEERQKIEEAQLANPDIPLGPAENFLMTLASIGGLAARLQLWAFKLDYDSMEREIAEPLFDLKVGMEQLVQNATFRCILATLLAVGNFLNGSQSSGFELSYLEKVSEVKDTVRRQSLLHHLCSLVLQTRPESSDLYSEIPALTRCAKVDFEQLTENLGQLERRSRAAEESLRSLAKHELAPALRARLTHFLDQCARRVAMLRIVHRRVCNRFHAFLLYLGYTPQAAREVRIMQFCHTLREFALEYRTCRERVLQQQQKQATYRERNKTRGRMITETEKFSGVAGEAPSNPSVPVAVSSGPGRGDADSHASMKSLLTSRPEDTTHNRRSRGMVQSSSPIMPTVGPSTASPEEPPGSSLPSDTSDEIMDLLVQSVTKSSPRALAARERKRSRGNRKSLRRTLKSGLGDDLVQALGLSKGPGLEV
Chain of UniProt O94925 (O94925 whole entry, looked up): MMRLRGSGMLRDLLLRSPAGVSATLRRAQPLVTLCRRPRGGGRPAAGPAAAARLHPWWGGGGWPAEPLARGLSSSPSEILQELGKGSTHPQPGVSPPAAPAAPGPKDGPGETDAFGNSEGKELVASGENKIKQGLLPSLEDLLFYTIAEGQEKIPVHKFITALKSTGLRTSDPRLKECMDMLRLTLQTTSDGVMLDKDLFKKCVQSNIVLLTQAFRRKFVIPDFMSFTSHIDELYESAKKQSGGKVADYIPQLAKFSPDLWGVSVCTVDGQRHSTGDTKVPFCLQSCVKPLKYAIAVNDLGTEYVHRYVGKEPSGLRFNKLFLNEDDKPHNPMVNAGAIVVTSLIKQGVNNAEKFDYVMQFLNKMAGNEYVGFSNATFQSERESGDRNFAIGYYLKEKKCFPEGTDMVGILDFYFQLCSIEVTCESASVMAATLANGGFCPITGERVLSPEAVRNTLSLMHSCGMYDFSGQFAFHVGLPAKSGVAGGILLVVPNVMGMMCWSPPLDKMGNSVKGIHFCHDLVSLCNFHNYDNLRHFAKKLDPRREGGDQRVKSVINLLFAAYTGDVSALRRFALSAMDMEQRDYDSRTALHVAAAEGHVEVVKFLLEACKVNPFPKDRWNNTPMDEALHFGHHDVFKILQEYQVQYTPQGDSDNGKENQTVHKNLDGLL
Chain of UniProt P52655 (P52655 whole entry, looked up): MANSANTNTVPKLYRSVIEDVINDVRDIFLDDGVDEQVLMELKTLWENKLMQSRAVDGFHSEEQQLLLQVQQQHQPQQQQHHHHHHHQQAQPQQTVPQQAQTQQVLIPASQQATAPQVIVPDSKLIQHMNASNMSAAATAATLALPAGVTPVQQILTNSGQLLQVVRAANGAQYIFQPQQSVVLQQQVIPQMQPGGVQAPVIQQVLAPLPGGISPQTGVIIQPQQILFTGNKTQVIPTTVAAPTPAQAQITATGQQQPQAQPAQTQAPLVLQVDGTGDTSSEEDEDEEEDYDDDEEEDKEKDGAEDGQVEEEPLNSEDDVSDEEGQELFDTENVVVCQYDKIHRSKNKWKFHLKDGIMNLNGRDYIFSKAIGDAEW
Chain of UniProt Q13227 (Q13227 whole entry, looked up): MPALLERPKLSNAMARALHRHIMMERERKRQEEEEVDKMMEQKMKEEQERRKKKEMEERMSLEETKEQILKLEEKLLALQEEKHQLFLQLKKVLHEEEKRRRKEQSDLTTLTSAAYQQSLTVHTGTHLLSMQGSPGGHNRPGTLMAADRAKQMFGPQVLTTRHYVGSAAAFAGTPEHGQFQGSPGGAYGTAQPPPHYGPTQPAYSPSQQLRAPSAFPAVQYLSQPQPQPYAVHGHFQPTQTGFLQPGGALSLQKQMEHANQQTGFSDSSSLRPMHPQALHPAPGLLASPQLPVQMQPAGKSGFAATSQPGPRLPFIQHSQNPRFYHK
Chain of UniProt P50213 (P50213 whole entry, looked up): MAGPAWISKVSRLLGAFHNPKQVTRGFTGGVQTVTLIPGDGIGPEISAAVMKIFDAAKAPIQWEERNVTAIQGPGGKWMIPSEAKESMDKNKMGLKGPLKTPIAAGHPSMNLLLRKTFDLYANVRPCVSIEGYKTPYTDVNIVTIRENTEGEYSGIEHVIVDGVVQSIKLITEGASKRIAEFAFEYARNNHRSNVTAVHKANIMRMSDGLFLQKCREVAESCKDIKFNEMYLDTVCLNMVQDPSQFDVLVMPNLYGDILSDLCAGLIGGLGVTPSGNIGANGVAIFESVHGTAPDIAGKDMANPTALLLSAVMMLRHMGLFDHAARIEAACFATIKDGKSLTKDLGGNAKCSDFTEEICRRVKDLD

log2 fold change, inactive:
IDH3A isoform 2 (UniProt P50213) -0.117
HP1BP3 (UniProt Q5SSJ5) -0.045
GLS isoform 3 (UniProt O94925) -0.025
FHOD1 (UniProt Q9Y613) -0.027
GPD1 (UniProt P21695) -0.298
FAT2 (UniProt Q9NYQ8) -0.206
GREB1 (UniProt Q4ZG55) -0.113
FBXO9 (UniProt Q9UK97) 0.141
GSTT1 (UniProt P30711) -0.029
GOLGA8R (UniProt I6L899) -0.148
HDAC7 isoform 5 (UniProt Q8WUI4) -0.2
GTF2A1 (UniProt P52655) -0.007
GPNMB (UniProt Q14956) -0.221
HSPA8 (UniProt E9PN89) -0.057
GPS2 (UniProt Q13227) 0.008
IGF2 isoform 3 (UniProt P01344) -0.033
HBZ, A0A494C057 0.005
FMR1 (UniProt Q06787) 0.006
GOLGA6B (UniProt A6NDN3) -0.066
FYB1 isoform 3 (UniProt O15117) 0
GBE1 (UniProt Q04446) -0.027
ICMT (UniProt O60725) 0.061
HNRNPUL1 (UniProt M0R247) -0.145
